Tau fluor counter = Counterscreen qHTS for Inhibitors of Tau Fibril Formation, Fluorescence Polarization. tau K18 P301L Alexa594 fluorescence, heparin fibrillization. Potency, µM (top dose mostly 57.7 µM), inactives show top-dose activity change, negative = decrease. actives 0.93% (n = 280,000). AID 1463, 2008; note: potency is the fitted concentration of half-maximal effect; nearly all actives have a fitted effect of over 55% in size
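Human tau K18 P301L (15 uM unlabeled, 0.24 uM Alexa 594-labeled) in 100 mM sodium acetate pH 7 with 20 uM heparin, 6 hr at 37 C. ThT 30 uM added, 1 hr ambient; Alexa 594 FP and total fluorescence read at 555/632 nm.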
G9a block = qHTS Assay for Inhibitors of Histone Lysine Methyltransferase G9a; Histone-lysine N-methyltransferase EHMT2 (Homo sapiens), Q96KQ7; G9a H3K9 monomethylation, AlphaScreen, 2 h; Potency, µM (titrated, usually from 102 µM), for the others: top-dose activity, negative = inhibition, actives largely listed as inhibitors; actives 8.8% (n = 350,000); AID 504332, 2011; note: potency is the fitted concentration of half-maximal effect; nearly all actives have a fitted effect of over 75% in size
Target sequence (Q96KQ7 913-1193 limits assumed): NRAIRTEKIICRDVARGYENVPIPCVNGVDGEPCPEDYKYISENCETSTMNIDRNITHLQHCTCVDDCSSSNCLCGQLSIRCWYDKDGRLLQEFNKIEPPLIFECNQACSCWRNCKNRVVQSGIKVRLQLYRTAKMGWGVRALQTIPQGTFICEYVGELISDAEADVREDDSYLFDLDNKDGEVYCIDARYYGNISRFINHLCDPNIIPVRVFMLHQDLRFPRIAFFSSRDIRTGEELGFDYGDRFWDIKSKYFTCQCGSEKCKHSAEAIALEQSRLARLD
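AlphaScreen read-out: biotin-H3K9 peptide (500 nM) methylation by 20 nM enzyme with 20 uM SAM, 2 h at room temperature after 15 min compound preincubation; anti-monomethyl H3K9 antibody plus donor/acceptor beads, 10 min dark.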
Tau ThT inhib = qHTS for Inhibitors of Tau Fibril Formation, Thioflavin T Binding; recombinant tau K18 P301L (four-repeat tau fragment), heparin-induced fibrillization, ThT fluorescence; Potency, µM (titrated, usually from 57.4 µM), for inactives: at the top dose activity, negative = inhibition, most hits filed as inhibitors; actives 2.1% (n = 270,000); AID 1460, 2008; note: potency is the fitted concentration of half-maximal effect; nearly all actives have a fitted effect of over 55% in size
Target sequence (P10636 561-689 P618L limits assumed): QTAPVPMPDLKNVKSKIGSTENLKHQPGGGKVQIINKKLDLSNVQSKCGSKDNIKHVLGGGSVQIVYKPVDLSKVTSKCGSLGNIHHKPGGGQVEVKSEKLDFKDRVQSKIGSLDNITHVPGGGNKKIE
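Heparin-induced fibrillization of the P301L-mutant K18 repeat-domain fragment of human tau was followed by ThT binding in quantitative high-throughput format.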
FBPA coupling cs = qHTS Assay for Inhibitors of Fructose-1,6-bisphosphate Aldolase from Giardia Lamblia: Coupling assay counterscreen. coupling enzyme system counterscreen, AmpLite Red fluorescence. activity change, negative = inhibition, % at 58.2 µM, hits read low. actives 0.67% (n = 290,000); in the data active = activity change below about -30%
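Coupling enzymes only (glyceraldehyde-3-phosphate) + compound, at 57.5 uM final, 10 min RT; add substrate/coupling/AmpLite Red mix, 20 min RT; fluorescence ex 525/em 598 nm. Actives flag coupling-system interference.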
Tau FP inhib = qHTS for Inhibitors of Tau Fibril Formation, Fluorescence Polarization. Microtubule-associated protein tau (Homo sapiens), P10636. K18 P301L tau heparin fibrillization, Alexa594 FP, 6 h. Potency, µM (doses to about 57.7 µM), inactives show at the top dose activity, negative = inhibition, hits mostly inhibitors. actives 0.39% (n = 280,000). AID 1468, 2008; note: potency is the fitted concentration of half-maximal effect; nearly all actives have a fitted effect of over 55% in size
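Read-out: fluorescence polarization of Alexa 594-labeled tau (0.24 uM), 555 nm excitation, 632 nm emission. Mixtures held 15 uM unlabeled K18 P301L, compound and 20 uM heparin, pH 7 acetate buffer, incubated 6 hr at 37 C.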
Sfp PPTase inh = qHTS Assay for Inhibitors of Bacillus subtilis Sfp phosphopantetheinyl transferase (PPTase); 4'-phosphopantetheinyl transferase ffp (Bacillus subtilis), Q9F4F7; Biochemical Sfp PPTase activity, qHTS; Potency, µM, without a hit: largest response in the series, negative = inhibition, most hits filed as inhibitors; actives 3.5% (n = 310,000);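 note: the enzyme is Sfp with the accession as filed and its product quenches rhodamine fluorescence; potency is the fitted concentration of half-maximal effect; 0% = enzyme reaction without inhibitor and -100% = no enzyme wells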
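After 15 min at room temperature with compound, 15 nM Sfp received 5 uM rhodamine-CoA plus 12.5 uM BHQ-2-ybbR (50 mM Hepes pH 7.6, 10 mM MgCl2). Rate came from the fluorescence difference over 30 min, ex 525/em 598 nm.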
Active calls of the source: *; ? = inconclusive; · = not tested or not shown; [ ] = dose if it differs, or a comment. In the library only some 11% were active in any assay of this set; here they are far more common. Unless noted, calls come from the whole dose curve; as a rule, active = well fitted curve in the direction sought with a large enough effect; inconclusive = small, poorly fitted or top-dose-only effect, or another doubt; inactive = no such curve, though single readings can be large; an effect the other way counts as inactive or inconclusive. Unless noted, % is set by controls: 0 for no effect and ±100 for the full control effect.

SMILES | Tau fluor counter | G9a block | Tau ThT inhib | FBPA coupling cs | Tau FP inhib | Sfp PPTase inh
O=C(NNc1ccc(Cl)cc1)c1c(F)cccc1Cl | -12.0% | 44.7µM* | -10.7% | -1.5 | 3.9% | 16.6%
COc1ccc(-c2nnc(SCC(=O)Nc3ccc(C)c(Cl)c3)nc2-c2ccc(OC)c(OC)c2)cc1OC | -23.8% | -22.8%[59 µM] | -8.0% | · | -13.6% | ·
Cc1ccc(CNC(=O)c2cn(C)c(=O)c3c2c2ccccc2n3C)o1 | -15.6% | 0.5%[12.7 µM] | ? | -4.5 | -14.4% | 22.4µM*
CC(=O)c1cc(NC(=O)c2cccc(C(F)(F)F)c2)c(=O)oc1/C=C/N(C)C | -5.5% | 10.4% | ? | 3.3 | -2.0% | 5.0%
Cc1ccc(N=Nc2c(O)[nH]c3ccc(F)cc23)cc1 | -25.9% | 20µM* | ? | 2.4 | -17.8% | ?
O=C(NC(=S)Nc1nc(-c2ccccc2)cs1)c1cccnc1 | -17.6% | 2.51µM* | ? | 2.1 | -9.3% | ?
COc1cc(S(=O)(=O)NCCc2ccc3c(c2)OCO3)ccc1-n1cnnn1 | 1.0% | 56.2µM* | 0.3% | -0.4 | -0.4% | 3.5%
COc1ccc(-c2csc3ncnc(N4CCN(c5ccccc5)CC4)c23)cc1 | · | 70.8µM* | · | 1.3 | · | 16.3%
COc1ccccc1N1CCN(CC(O)COc2cc(C)cc(C)c2)CC1 (stereo unspecified) | -15.0% | ? | -12.6% | · | 6.6% | ·
CSc1ccccc1NS(=O)(=O)c1cccc2nonc12 | · | ? | · | · | · | -1.3%
C=CCn1c(CNC(=O)c2ccco2)nnc1SCC(=O)c1ccccc1 | 7.3% | ? | 10.1% | -2.2 | -3.6% | 44.7µM*
FC(F)(F)c1cccc(OCCN2CCN(Cc3ccccc3)CC2)c1 | -6.0% | 11.2µM* | -2.2% | 1.1 | 11.0% | 35.5µM*
CC1(C)CC(=O)C2=C(C1)OC1=C(C(=O)CC(C)(C)C1)C2c1cc([N+](=O)[O-])cc([N+](=O)[O-])c1O | 10.0% | 58.9%[12.7 µM] | 13.8% | -36.3* | -0.4% | 11.2µM*
CCOC(=O)c1c(C)[nH]c(C)c1C(=O)COC(=O)c1ccc(OC)cc1 | -14.5% | 39.8µM* | -8.6% | -0.9 | 6.2% | 4.1%
O=C(CNC(=O)c1ccc(S(=O)(=O)N2CCCCC2)cc1)N/N=C/c1ccco1 | -5.3% | -18.9% | -9.3% | -0.9 | -2.4% | 1.5%
Cc1nnc(N2C(=O)C(=O)/C(=C(/O)c3ccc4c(c3)OCCO4)C2c2ccc(F)cc2)s1 (stereo unspecified) | · | 44.7µM* | · | 6.9 | · | 1.9%
CN(C)c1ccccc1C(=O)N1CCCC(C(=O)c2ccc3ccccc3c2)C1 (stereo unspecified) | -7.2% | 50.1µM* | ? | -1.2 | 5.8% | -18.5%
COc1ccc2c(c1)nc(SCC(=O)c1ccc(Br)s1)n2C | -22.6% | 39.8µM* | ? | -7.5 | -6.7% | 56.2µM*
CSc1ccccc1N=CC1=C(O)CC(C)(C)CC1=O | -7.6% | ? | -10.8% | -0.4 | 5.1% | -1.0%
O=C(CCCc1ccccc1)NCCc1ccc(F)cc1 | · | 7.5% | · | 2.5 | · | 14.4%
CN(C(=O)CS(=O)(=O)c1cn(CC(=O)N2CCCCC2)c2ccccc12)c1ccccc1 | · | -3.0% | · | · | · | 7.2%
CC(C)c1ccc(CNC(=O)C(=O)Nc2nccs2)cc1 | -8.1% | 7.08µM* | -9.2% | 4.0 | -8.7% | -0.5%
COc1cc(CNCCO)ccc1OC1CCCC1 | -4.9% | -1.1%[59 µM] | -0.4% | -0.5 | -2.6% | 8.7%
COc1ccc(NC(=O)C2CCCN(S(=O)(=O)c3cccnc3)C2)c(OC)c1 (stereo unspecified) | -6.9% | -10.8% | -9.7% | 0.3 | -9.4% | 2.5%
O=C1NC(=S)S/C1=C1\Sc2ccccc2N1CCCS(=O)(=O)O | -8.8% | 10µM* | ? | 8.2 | -2.1% | 25.1µM*
O=C(NCc1ccccc1)c1nc(S(=O)(=O)Cc2ccccc2)ncc1Cl | -22.7% | -3.1%[0.501 µM] | ? | · | 2.0% | ?

From PubChem
